# Data taken from PubChem BioAssay (NCATS).
# Inconclusive results are not listed. The source made the active and inactive calls. Calls come from the whole dose curve; as a rule, active = well fitted inhibition curve with a large enough effect; inconclusive = small, poorly fitted or top-dose-only effect; inactive = no such curve, though single readings can be large or run the other way.
# Biological target: Cytochrome P450 2C19 (Homo sapiens) (UniProt P33261)
# Experiment: qHTS Assay for Inhibitors and Substrates of Cytochrome P450 2C19 (AID 899); note: nearly all actives have a fitted effect of over 60% in size
# Conditions: recombinant CYP2C19, luciferin-H EGE luminescence; series mostly up to 57.1 µM; activity, negative = inhibition: at the top concentration
# Method: NIH Molecular Libraries Screening Centers Network [MLSCN]
# NIH Chemical Genomics Center [NCGC]
# The P450 gene superfamily is involved in the metabolism and clearance of xenobiotics. This assay used human CYP2C19 to measure the hydroxylation of ethylene glycol ester of 6' deoxyluciferin (Luciferin-H EGE; […]) to luciferin. The luciferin is then measured by luminescence after the addition of a luciferase detection reagent. Luciferin-H EGE concentration in the assay was equal to its KM for CYP2C19. Inhibitors and some substrates limit the production of luciferin, and decrease measured luminescence.
# NCGC Assay Protocol Summary:
# Two uL of enzyme and substrate mix (final concentrations: 5nM CYP2C19, 10uM Luciferin-H EGE, 50mM KPO4) were dispensed into a white, solid bottom 1536-well microtiter plate. 23nL of compound was transferred by a pin tool. The plate was incubated at 37C for 10 min. Two uL of an NADPH regeneration solution (Promega supplied reagent) was dispensed and the reaction was allowed to continue for 60 min at 37C. Then the reaction was stopped by reconstituted luciferin detection buffer. After another 20 min of incubation the plate was read on the ViewLux (Perkin Elmer) at 60 sec exposure and 2x2 binning. This protocol was carried out with Promega-Glo reagents and further information can be found at http://www.promega.com/tbs/tb325/tb325.pdf. Data were normalized to the to AC100 inhibition (57uM ketoconazole).
# Keywords: P450, CYP2C19, Luciferase, MLSMR, MLSCN, NIH Roadmap, qHTS, NCGC
# % is set by controls: 0 for no effect and ±100 for the full control effect; potency is the fitted concentration of half-maximal effect.
# Cytochrome P450 2C19 (Homo sapiens), sequence (P33261 whole entry, looked up): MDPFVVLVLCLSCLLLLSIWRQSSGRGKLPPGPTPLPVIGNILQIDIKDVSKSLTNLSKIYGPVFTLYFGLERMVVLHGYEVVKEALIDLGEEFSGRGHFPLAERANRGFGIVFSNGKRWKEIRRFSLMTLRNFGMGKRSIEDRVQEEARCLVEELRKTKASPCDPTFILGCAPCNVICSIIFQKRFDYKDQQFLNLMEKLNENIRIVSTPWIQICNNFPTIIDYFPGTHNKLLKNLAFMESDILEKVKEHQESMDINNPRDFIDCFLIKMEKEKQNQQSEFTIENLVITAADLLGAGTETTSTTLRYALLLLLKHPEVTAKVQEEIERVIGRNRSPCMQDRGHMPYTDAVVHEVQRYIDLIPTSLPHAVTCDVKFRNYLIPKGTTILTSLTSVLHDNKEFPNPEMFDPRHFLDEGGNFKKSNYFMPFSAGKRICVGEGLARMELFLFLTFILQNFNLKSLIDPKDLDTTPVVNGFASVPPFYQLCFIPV
SMILES,Potency,"activity, negative = inhibition"
COc1ccc(-n2c(=O)c(CCc3ccccc3)nc3cnc(OC)nc32)cc1,6310 nM (active),–
c1ccc(NN(Cc2cnccn2)c2ccccc2)cc1,2000 nM (active),–
CS(=O)(=O)Nc1cccc(-c2nc(Nc3ccncc3)c3ccccc3n2)c1,5010 nM (active),–
O=C1C=C(NCCc2cc(Br)c(O)c(Br)c2)C(=O)c2ncccc21,501 nM (active),–
Clc1ccccc1-c1nc(-n2ccnc2)c2ccccc2n1,7940 nM (active),–
COc1cc2cc(Oc3ccc4ccc(=O)oc4c3)c(=O)oc2cc1O,–,12.8% (inactive)
CN(C)c1ccc(-c2cncnc2NCCc2cnc[nH]2)cc1,79.4 nM (active),–
COc1ccc2[nH]cc(CCNc3cc(-c4cccc(C#N)c4)ncn3)c2c1,7940 nM (active),–
c1ccc(CNc2nc(-c3cccnc3)nc3ccccc23)cc1,15800 nM (active),–
COc1cccc(Cn2c(=O)c(CCc3ccccc3)nc3cnc(N4CCN(C)CC4)nc32)c1,7940 nM (active),–
COc1cc2cc3c4c(cc(OC)c(OC)c4c2cc1OC)CCN3C,50.1 nM (active),–
CCNc1ncc2nc(CCc3ccccc3)c(=O)n(Cc3cccc(OC)c3)c2n1,6310 nM (active),–
CC(C)=CCC1=C(OCC(=O)O)C(=O)c2ccccc2C1=O,1260 nM (active),–
Cc1ccccc1-c1ccc2ncnc(N3CCOCC3)c2c1,1580 nM (active),–
COc1ccc2[nH]cc(CCNc3ncncc3-c3ccccc3OC)c2c1,79.4 nM (active),–
O=c1cc(-c2ccc(O)c(O)c2)oc2cc(O[C@@H]3O[C@@H](CO)[C@@H](O)[C@@H](O)[C@H]3O)cc(O)c12,–,-8.61% (inactive)
COc1ccc2[nH]cc(CCNc3ncnc4ccc(-c5cccc(C#N)c5)cc34)c2c1,7940 nM (active),–
CCNc1ncc2nc(C)c(=O)n(CCc3ccccc3)c2n1,316 nM (active),–
COc1cccc(Cn2c(=O)c(CCc3ccccc3)nc3cnc(N(C)C)nc32)c1,794 nM (active),–
COc1ccccc1CNc1ncncc1-c1ccccc1C(F)(F)F,1580 nM (active),–

SMILES,Potency,"activity, negative = inhibition"
COc1cccc(Cn2c(=O)cnc3cnc(N(C)C)nc32)c1,2510 nM (active),–
COc1ccc(-c2oc3ccc(C)cc3c(=O)c2O)cc1OC,–,22% (inactive)
N=C(N)c1ccc(N=Nc2c(O)ccc3c2[nH]c2ccccc23)cc1,1260 nM (active),–
CN(Cc1ccco1)c1nc(-c2ccccc2C(F)(F)F)nc2ccccc12,7940 nM (active),–
CN(Cc1ccco1)c1ncnc2ccc(-c3cccc(NS(C)(=O)=O)c3)cc12,7940 nM (active),–
CCNc1ncc2nc(CCc3ccccc3)c(=O)n(C3CC3)c2n1,6310 nM (active),–
COc1ccc2[nH]cc(CCNc3nc(-c4ccccc4OC)nc4ccccc34)c2c1,5010 nM (active),–
COc1cccc(-c2cncnc2NCc2ccccc2OC)c1,2000 nM (active),–
COCCn1c(=O)c(-c2cccc(C#N)c2)nc2cnc(OCc3ccccc3)nc21,–,-46.3% (inactive)
CN(C)c1ccc(-c2nccc(Nc3ccc(F)cc3)n2)cc1,3160 nM (active),–
COc1ccc2[nH]cc(CCNc3ncncc3-c3ccccc3C(F)(F)F)c2c1,251 nM (active),–
Clc1ccccc1-c1nc(Nc2ccncc2)c2ccccc2n1,5010 nM (active),–
COc1ccccc1CNc1ncncc1-c1ccccc1Cl,1260 nM (active),–
COc1ccc2[nH]cc(CCNc3ncnc4ccc(-c5ccoc5)cc34)c2c1,7940 nM (active),–
COc1ccc2[nH]cc(CCNc3cc(-c4ccccc4OC)ncn3)c2c1,3160 nM (active),–
COc1ccccc1-c1ccc2ncnc(N3CCOCC3)c2c1,1260 nM (active),–
COc1cccc(-c2cncnc2NCCc2c[nH]c3ccc(OC)cc23)c1,316 nM (active),–
Cc1ccccc1-c1ccc2ncnc(-n3ccnc3)c2c1,2000 nM (active),–
Cn1cc(-c2nc3cnc(N4CCNCC4)nc3n(CCc3ccccc3)c2=O)c2ccccc21,2000 nM (active),–
COc1cccc(Cn2c(=O)cnc3cnc(Nc4cccc(OC)c4)nc32)c1,3980 nM (active),–
